system: PIK3C2B; conditions: concentration: 1 μM, replicates: in singlicate; n = 1
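Note: KINOMEscan kinase panel screen.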

| SMILES | %Inh |
| --- | --- |
| Cc1cccc(Nc2nc(N[C@H]3CCNC3)ncc2C(N)=O)c1.Cl [GSK2197149] | 0% |
| COc1cccc(C(=O)Nc2cccc(Oc3ccc4nc(NC(=O)C5CC5)cn4n3)c2)c1 | 0% |
| Cl.c1ccc(-c2ccc3c(Nc4ccc5[nH]ccc5c4)ccnc3c2)nc1 [GW440138] | 0% |
| CC(=O)N1CCN(c2ccc(Nc3nccc(-c4sc(C(C)C)nc4-c4cccc(NS(=O)(=O)c5cccc(Cl)c5)c4)n3)cn2)CC1 [GSK1660437] | 0% |
| CCn1c(-c2nonc2N)nc2c(C#CC(C)(C)O)ncc(OCCCCN)c21.O=C(O)C(F)(F)F.O=C(O)C(F)(F)F [GSK507274] | 0% |
| O=C(Nc1cccc(-c2nn3ccccc3c2-c2ccnc(Nc3cccc(C(F)(F)F)c3)n2)c1)c1c(F)cccc1F [GSK292658] | 0% |
| O=C(NC1CCN(c2ccnc(Nc3ccc(F)cc3)n2)C1)c1cc2ccccc2s1 (stereo not shown) [GSK1379716] | 0% |
| COc1cc(Nc2nccc(-c3c(-c4cccc(NC(=O)c5c(F)cccc5F)c4)nn4ncccc34)n2)cc(OC)c1OC [GSK327238] | 0% |
| COc1cccc(-c2ccc3c(NC(=O)C4CC4)n[nH]c3n2)c1 [SB-710903] | 0% |
| Cn1cc(-c2ccc3c(c2)CCN3C(=O)Cc2cccc(Cl)c2)c2c(N)ncnc21 [GSK2606590] | 89% |

— PMC5540273 (PLoS ONE, 2017)
